Six1-Eya2 inh – qHTS Assay for Inhibitors of the Six1/Eya2 Interaction; Homeobox protein SIX1 (Homo sapiens) + Protein phosphatase EYA2 (Homo sapiens), …; AlphaScreen GST-Six1/His-Eya2 binding, biochemical; active compounds read low; activity change, % (no concentration beside the values); hit rate 0.56% among 360,000; AID 651725, 2012; in the data active = activity change below about -65%; inconclusive = mostly about -30% to -63%; note: % is set by controls: 0 for no effect and ±100 for the full control effect
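Compounds are tested against tagged Six1 and Eya2 proteins bridged by glutathione donor and nickel acceptor beads; after a one-hour incubation at 37 °C without light, AlphaScreen emission is recorded.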
HP1b chromo inh – HTS for Inhibitors of HP1-beta Chromodomain Interactions with Methylated Histone Tails; AID 540317, 2011; Potency, µM (top dose mostly 114 µM), for inactives: top-dose activity change, negative = inhibition, actives largely listed as inhibitors; Chromobox protein homolog 1 (Homo sapiens), P83916; hit rate 0.56% among 390,000; AlphaScreen HP1-beta / biotin-H3K9me3 peptide binding; note: potency is the fitted concentration of half-maximal effect; nearly all actives have a fitted effect of over 70% in size
Target sequence (P83916 whole entry, looked up): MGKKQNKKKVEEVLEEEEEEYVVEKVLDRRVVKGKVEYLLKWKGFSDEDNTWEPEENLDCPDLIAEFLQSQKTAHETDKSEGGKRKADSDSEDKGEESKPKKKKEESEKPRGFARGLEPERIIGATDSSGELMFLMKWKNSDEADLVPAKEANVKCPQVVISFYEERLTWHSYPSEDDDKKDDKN
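HP1-beta protein (50 nM final) preincubated 30 min at room temperature with biotinylated H3(1-18)K9me3 peptide (50 nM) in PBS pH 7.4, 0.01% Tween-20, then compound added for 30 min. AlphaScreen streptavidin donor/nickel chelate acceptor beads (10 ug/mL final), 30 min dark, luminescence read.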
JMJD2A Tudor – qHTS Assay for Inhibitors of JMJD2A-Tudor Domain. Potency, µM (highest dose often 114 µM), without a hit: at the highest dose activity change, negative = inhibition, most hits filed as inhibitors. AlphaScreen JMJD2A-Tudor / H3K4me3 peptide binding. hit rate 4.4% among 390,000; note: potency is the fitted concentration of half-maximal effect; % is set by controls: 0 for no effect and ±100 for the full control effect; nearly all actives have a fitted effect of over 50% in size
G9a inh – qHTS Assay for Inhibitors of Histone Lysine Methyltransferase G9a; G9a H3K9 monomethylation, AlphaScreen, 2 h; hit rate 8.8% among 350,000; Histone-lysine N-methyltransferase EHMT2 (Homo sapiens), Q96KQ7; Potency, µM (highest dose often 102 µM), for inactives: at the highest dose activity, negative = inhibition, actives largely listed as inhibitors; AID 504332, 2011; note: potency is the fitted concentration of half-maximal effect; % is set by controls: 0 for no effect and ±100 for the full control effect; nearly all actives have a fitted effect of over 75% in size
Target sequence (Q96KQ7 913-1193 limits assumed): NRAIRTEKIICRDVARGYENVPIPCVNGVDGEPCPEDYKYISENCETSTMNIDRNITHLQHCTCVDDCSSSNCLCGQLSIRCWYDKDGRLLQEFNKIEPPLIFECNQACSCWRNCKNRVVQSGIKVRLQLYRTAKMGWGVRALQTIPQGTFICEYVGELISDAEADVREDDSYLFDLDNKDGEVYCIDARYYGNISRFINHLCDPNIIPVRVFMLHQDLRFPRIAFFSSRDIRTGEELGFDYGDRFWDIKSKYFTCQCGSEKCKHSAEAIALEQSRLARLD
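Methyltransferase reactions run at room temperature for 2 h (20 nM enzyme, 500 nM biotin-H3K9 peptide, 20 uM SAM) after a 15 min compound preincubation; product detected by AlphaScreen beads and anti-H3K9me1 antibody.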
BAZ2B block – qHTS Assay for Inhibitors of BAZ2B; AlphaScreen BAZ2B-H3K14Ac peptide displacement; Potency, µM (series often up to 114 µM), for inactives: at the highest dose activity change, negative = inhibition, usual class: inhibitors; hit rate 4.4% among 360,000; note: potency is the fitted concentration of half-maximal effect; % is set by controls: 0 for no effect and ±100 for the full control effect; nearly all actives have a fitted effect of over 60% in size
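AlphaScreen luminescence quantifies BAZ2B engagement of H3K14Ac peptide; the protein and biotinylated peptide are both at 50 nM final, buffer PBS pH 7.4 with 0.01% Tween-20, all steps at room temperature.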
CtBP-E1A inh – qHTS Assay for Inhibitors of the CtBP/E1A Interaction | AID 651724, 2012 | AlphaScreen GST-E1A/His-CtBP binding, 1536-well; active compounds read low | hit rate 0.49% among 340,000 | activity change, % (concentration not given with the values); in the data active = activity change below about -65%; inconclusive = mostly about -30% to -63%; note: % is set by controls: 0 for no effect and ±100 for the full control effect
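Steps: dispense buffer (Tris pH 8.0, NaCl 300 mM, TCEP 1 mM, BSA, Tween 20); add 5X protein mix (GST-E1A, His-CtBP, 125 nM each); pin 23 nL compound; 2 h at 37 °C, dark; add 5X beads (50 ug/mL); 1 h; read.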
Starred values were filed as active, the others as inactive; ? = inconclusive; / = not tested or not shown; ! = a repeat was not active; [ ] = another dose, or the depositor's remark. Sampled rows, rich in hits. Any-hit rate of the full collection: about 10%. Unless noted, calls come from the whole dose curve; as a rule, active = well fitted inhibition curve with a large enough effect; inconclusive = small, poorly fitted or top-dose-only effect; inactive = no such curve, though single readings can be large or run the other way.

SMILES	Six1-Eya2 inh	HP1b chromo inh	JMJD2A Tudor	G9a inh	BAZ2B block	CtBP-E1A inh
N#CCCn1c(=O)c(-c2ccc(Cl)cc2)nc2cnc(N3CCOCC3)nc21	/	/	/	-2%[0.501 µM]	/	/
COc1cc2cc(C(c3nnnn3C3CCCC3)N3CCCCCC3)c(=O)[nH]c2cc1OC (stereo unspecified)	-1	20%	-14%	13µM*	6%	-3
NC(N)=NC(=O)Cc1c(Cl)cccc1Cl	4	37%	6%	13µM*!	7%	-1
Cc1cc(=O)n(Cc2cccc(Cl)c2)c2c1c(C)nn2C	/	54%	75%	109%[59 µM]	191%	/
Cc1cccc(NC(=O)N2CCN3CCCCC3C2)c1C (stereo unspecified)	/	24%	-5%	-21%[59 µM]	?	/
CC1(C)CC(=O)C2=C(C1)N(c1ccccc1)C(=O)C(C(=O)OCc1ccccc1)C2 (stereo unspecified)	5	33%	-8%	/	/	0
Cc1ccccc1C(=O)Nc1cccc(C(=O)OCc2cc(=O)n3c(C)csc3n2)c1	/	19%	-10%	12%[59 µM]	-10%	/
CCOC(=O)C1=C(C)OC(=CC=Cc2ccccc2)C1=O	-18	/	/	/	/	2
COc1ccc(N2CCN(CC(=O)Nc3c(C)cc(C)cc3C)CC2)cc1	1	5%	-27%	40µM*	-26%	-9
COc1ccccc1C(c1nnnn1C(C)(C)C)N1CCN(C(=O)c2ccco2)CC1 (stereo unspecified)	14	48%	?	4%[59 µM]	4%	-4
O=S(=O)(c1ccccc1)c1nc(-c2ccc(Cl)cc2)oc1NCCCN1CCOCC1	-14	-21%	?	45µM*	-7%	-6
CC(C)c1ccc(NC2CCCN(C(=O)c3cccnc3)C2)cc1 (stereo unspecified)	-1	16%	-27%	79µM*	-23%	-1
O=c1nc2ccccn2c2ccc(S(=O)(=O)N3CCCCC3)cc12	-16	-2%	-13%	45µM*	4%	-19
Cc1[nH]c(=O)[nH]c(=O)c1NC(=O)c1sc2nc3c(C)cccc3cc2c1N	-13	22%	-21%	10µM*	-10%	-12
CN(Cc1cccnc1)Cc1c(C(=O)N2CCc3ccccc3C2)nc2ccc(Cl)cn12	-3	30%	-21%	50µM*	-23%	-9
CCOC(=O)c1c(NC(=O)CSc2nnnn2-c2ccccc2OCC)sc2c1CC(C)(C)NC2(C)C	-13	-4%	-32%	50µM*	-37%	1
Oc1cccnc1CCc1ccccc1	3	17%	-1%	/	-3%	3
CN(CCOc1ccccc1Cl)Cc1ccccc1	-3	?	22µM*	10µM*	56µM*	33
Cc1ccc(NC(=O)CN2CCCC2)cc1Br	5	0%	56µM*	50µM*	?	-3
N/C(=N\OS(=O)(=O)c1ccc(Cl)cc1)c1ccccn1	?	56%	25µM*	2µM*	25µM*	-1
COc1ccc(/C(O)=C/C(=O)C(=O)NNC(=O)c2ccccc2)cc1	-7	34%	-19%	15%	?	-6
CCCC(O)(CCN1CCCCC1)c1ccc(OCC)cc1 (stereo unspecified)	8	/	-23%	-15%	6%	1
Cc1cc(C)c(S(=O)(=O)NCCc2cc3ccc(C)cc3[nH]c2=O)c(C)c1	/	20%	-13%	-2%[59 µM]	-2%	/

Compound activity deposited in PubChem BioAssay by National Center for Advancing Translational Sciences (NCATS).
